VP16 counter – Gal4-VP16 reporter inhibition counter-screen | Drosophila S2 Gal4-VP16 UAS-luciferase, luminescence, 20 h | Potency, µM (highest dose often 53.6 µM), for inactives: at the top dose activity, negative = inhibition, hits mostly inhibitors | hit rate 3.5% among 310,000 | AID 2546;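 also: Gal4-VP16 expression switched on by copper sulfate through the metallothionein promoter; nearly all actives have a fitted effect of over 50% in size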
ALOX12 inh – ALOX12 (human) lipoxygenase inhibition. P18054. purified 12hLO, xylenol orange hydroperoxide absorbance. Potency, µM (top dose mostly 108 µM), inactives show at the highest dose activity change, negative = inhibition, usual class: inhibitors. hit rate 1.1% among 580,000. AID 1671190
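Purified human 12hLO (150 nM final) in 25 mM Hepes, 0.01% Triton X-100, pH 7.0 was preincubated 15 min at room temperature with compound. Then 40 uM arachidonic acid was added, 30 min. Hydroperoxide was read by Fe-XO absorbance ratio 573/405 nm.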
RORg inh – inhibitors of mouse ROR gamma transcriptional activity; P51450; Drosophila S2 Gal4-RORgamma UAS-luciferase reporter, 20 h; Potency, µM (series often up to 53.6 µM), without a hit: at the top dose activity change, negative = inhibition, actives largely listed as inhibitors; hit rate 5.4% among 310,000; AID 2551; also: nearly all actives have a fitted effect of over 60% in size
Target sequence (P51450 whole entry, looked up, the tested form may be a part): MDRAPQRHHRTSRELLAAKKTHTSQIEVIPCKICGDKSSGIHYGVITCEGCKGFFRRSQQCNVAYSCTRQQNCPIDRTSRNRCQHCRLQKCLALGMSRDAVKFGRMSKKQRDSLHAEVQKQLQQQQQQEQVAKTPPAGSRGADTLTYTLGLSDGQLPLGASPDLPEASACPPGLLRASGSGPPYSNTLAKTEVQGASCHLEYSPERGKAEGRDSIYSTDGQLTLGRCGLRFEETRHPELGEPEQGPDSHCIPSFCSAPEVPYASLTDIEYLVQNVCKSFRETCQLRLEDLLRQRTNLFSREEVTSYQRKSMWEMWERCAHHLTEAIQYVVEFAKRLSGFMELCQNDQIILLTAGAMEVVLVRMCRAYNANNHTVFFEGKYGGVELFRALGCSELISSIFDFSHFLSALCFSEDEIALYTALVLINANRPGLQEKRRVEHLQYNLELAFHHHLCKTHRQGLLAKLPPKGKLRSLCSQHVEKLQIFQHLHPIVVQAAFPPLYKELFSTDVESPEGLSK
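Drosophila S2 cells stably expressing Gal4-DBD/mouse RORγ fusion under metallothionein promoter plus UAS-luciferase; compound 1 h, then 700 uM CuSO4 induction for 20 h at ambient temperature; inhibition read as reduced luminescence.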
TDP1 cell CPT – growth inhibition of DT40 Tdp1-/-;hTDP1 cells with camptothecin (screen for TDP1 inhibitors); chicken DT40 Tdp1-/-;hTDP1 cells + 20 nM CPT, ATP luminescence, 48 h; Potency, µM (doses to about 46.2 µM), for inactives: at the top dose activity change, negative = growth inhibition, hits mostly inhibitors; hit rate 12% among 420,000; AID 686979; also: nearly all actives have a fitted effect of over 55% in size
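Chicken DT40 Tdp1-/- cells complemented with human TDP1, 400 cells/well, exposed to compounds plus 20 nM camptothecin for at least 48 h at 37 C; viability read as ATP content by CellTiter-Glo luminescence.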
ELG1 repair inh – inhibitors of ELG1-dependent DNA repair in HEK293T cells; HEK293T ELG1-luciferase reporter, luminescence, 16 h; DNA damage induced by 5-fluorouridine; hit rate 2.3% among 330,000; Potency, µM (titrated, usually from 46.1 µM), without a hit: top-dose activity change, negative = inhibition, usual class: inhibitors; AID 504467; also: nearly all actives have a fitted effect of over 55% in size
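Reporter activity after DNA damage by 5-fluorouridine is monitored. Compound-treated cells incubate 16 hr at 37 °C, then ONE-Glo is added for 30 min before luminescence reading.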
TDP1 cell noCPT – qHTS for Inhibitors of human tyrosyl-DNA phosphodiesterase 1 (TDP1): qHTS in cells in absence of CPT; DT40 Tdp1-/- hTDP1 cells, no CPT, ATP luminescence, 48 h; Potency, µM (series often up to 46.2 µM), for the others: at the highest dose activity change, negative = growth inhibition, hits mostly inhibitors; hit rate 15% among 420,000; AID 686978, 2013; also: nearly all actives have a fitted effect of over 55% in size
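Stably hTDP1-transfected Tdp1-null chicken DT40 cells were treated with library compounds minus camptothecin and grown for at least 48 hr at 37 °C, after which cellular ATP was quantified by luminescence.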
The depositor's hits bear a star; ? = inconclusive; · = no result given; [ ] = dose if it differs, or a comment. Compounds with a hit are over-represented: about 15% of the library has one in this group of screens. Calls follow the shape of the dose curve; as a rule, active = well fitted curve in the direction sought with a large enough effect; inconclusive = small, poorly fitted or top-dose-only effect, or another doubt; inactive = no such curve, though single readings can be large; an effect the other way counts as inactive or inconclusive. % is scaled to controls: 0 for no effect and ±100 for the full control effect; potency is read from the fitted curve at half-maximal effect.

SMILES	VP16 counter	ALOX12 inh	RORg inh	TDP1 cell CPT	ELG1 repair inh	TDP1 cell noCPT
CCOC(=O)Cn1c(=O)c2c3c(sc2n(CCCN(C)C)c1=O)CCC(C)C3 (configuration not stated)	·	38%	·	·	·	·
Cc1csc(NC(=O)CSc2nc3ccccc3[nH]2)n1	·	1%	·	·	·	·
O=C(NNC(=O)c1cccnc1SCc1cccc([N+](=O)[O-])c1)c1ccccn1	5µM*	7%	3.5µM*	4.6µM*	?	2.6µM*
C=C(C)CNC(=S)Nc1cccc2cnccc12	-23%	-22%	-18%	-6%	?	?
O=C(/C=C/Nc1ccc(Br)cc1F)c1ccccc1	5.6µM*	-5%	4µM*	-23%	?	-28%
CCCC(=O)N(CCN1CCOCC1)c1nc2cc(C)c(C)cc2s1	2%	-3%	-8%	-13%	?	1%
CCOC(=O)N1CCN(Cc2nc3c(c(=O)n(C)c(=O)n3C)n2Cc2cccc(C)c2)CC1	0%	-19%	1%	-35%	18µM*	?
COc1ccc(C[C@H]2CN3C(=NC[C@@H]3C(C)C)N2CCNC(=O)c2ccc(C)c(Br)c2)cc1	-12%	·	-21%	9.2µM*	-6%	8.2µM*
CCN(C(=O)c1ccc(F)cc1I)C1CC1	·	-6%	·	·	·	·
O=C(c1ccco1)N1CCN(C(=O)N2CC3CC(C2)[C@H]2CCCC(=O)N2C3)CC1 (some centres not stated)	·	42%	·	·	·	·
CCOC(=O)c1ccc(NC(=O)COc2ccccc2CNCCc2ccccc2)cc1	?	?	?	?	26µM*	?
FC(F)(F)c1cc(CCN2C(=S)NC[C@@H]2c2ccccc2)cc(C(F)(F)F)c1	11µM*	?	5.6µM*	?	-15%	?
Cc1ccc2nc(-c3ccc(SCC(=O)Nc4nnc(C)s4)nc3)[nH]c2c1	?	?	35%[10 µM]	?	?	15µM*
CCN(CC)C(=O)[C@@H]1C[C@@H](NC(=O)c2ccn(CC)c(=O)c2)CN1C(C)=O	·	12%	·	·	·	·
CCC(C)(C)c1ccc(OCC(O)CNCc2ccccc2)c(C(C)(C)CC)c1 (configuration not stated)	·	45µM*	·	·	·	·
O=C(Nc1ccc(Nc2ccccc2)cc1)c1cc([N+](=O)[O-])ccc1Cl	?	17%	-13%	?	?	16µM*
c1ccc(COc2ncnc3c2ncn3CCCNC2CCN(Cc3ccccc3)CC2)cc1	·	-10%	·	7.3µM*	·	4.1µM*
O=c1c2cc(Cl)ccc2nc(-c2ccc(Cl)c(Cl)c2)n1O	3%	-19%	-56%	5.2µM*	-22%	5.2µM*
COc1cc2c(cc1OC)C(c1ccc(-c3ccc(Cl)cc3Cl)o1)=NCC2	20µM*	?	6.3µM*	1.2µM*	?	0.92µM*
CN1CSC2=C(C#N)C(c3cccc(OCc4ccccc4)c3)CC(=O)N2C1 (configuration not stated)	-13%	-12%	?	21µM*	3%	?
O=C(NCCNc1cnccn1)c1cnccn1	·	-4%	·	·	·	·
Cc1ccc(-c2nc(N)s[n+]2-c2ccccc2)cc1	-7%	?	-10%	?	?	?
CN(C)CCCNC(=O)/C=N/O	·	-3%	·	·	·	·
CN(Cc1ccccc1F)c1nc(-c2cccnc2)nc2ccccc12	3%	?	-5%	21µM*	?	?
Cc1ccc(NC(=O)CN(C)C(=O)COc2ccc(C(=O)c3ccc(F)cc3)cc2)cc1	?	-18%	?	-29%	?	21µM*
SMILES	VP16 counter	ALOX12 inh	RORg inh	TDP1 cell CPT	ELG1 repair inh	TDP1 cell noCPT
COc1cc2c(cc1OC)C(c1ccc(Cl)cc1)=NCC2	1%	?	-38%	16µM*	-19%	8.2µM*
CCN(C(=O)CSc1nc2ccccc2n1CC(=O)N(C)C1CCCCC1)c1ccccc1	·	-13%	·	?	·	?
CCNC(=O)c1cccc(NC(=O)C2CCCC2)c1	·	10%	·	·	·	·
O=C(Nc1ccc(Br)cc1)Nc1nc2c(s1)CCCCCC2	·	-14%	·	15µM*	·	18µM*
CCCCNc1c(-c2cccc(-c3ccc(OC)cc3)c2)nc2ccc(C)cn12	·	-20%	·	23µM*	3.2µM*	18µM*
Cc1cc(C)nc(N/N=C/c2cc(Br)ccc2O)n1	18µM*	0%	3.2µM*	5.2µM*	?	3.7µM*
COc1ccccc1C(=O)Nc1ccc(N2CCN(C(=O)CC(C)C)CC2)cc1	·	33%	·	·	·	·
COc1ccccc1C1CC(=O)N(c2cccc(F)c2)C2=C1C(=O)OC2 (configuration not stated)	·	45%	·	·	·	·
Cc1ccc(N2C(=O)C(CC(=O)Nc3cccc(F)c3)N(CCc3ccccc3F)C2=O)cc1 (configuration not stated)	·	0%	·	16µM*	·	21µM*
Cc1cnc(C(=O)N2CCC(c3noc(-c4ccccn4)n3)C2)cn1 (configuration not stated)	·	37%	·	·	·	·
O=C(NC1CCN(c2nc3ncccc3o2)CC1)C1CCCC1	·	10%[176 µM]	·	·	·	·
COc1ccc(-n2c(=O)c(CCc3ccccc3)nc3cnc(N4CCN(C)CC4)nc32)cc1	-5%	13µM*	2%	-10%	·	-25%
O=C(CNC(=O)c1cc(=O)[nH]c2ccccc12)NC1CC1	·	12%	·	·	·	·
C[C@H](NS(=O)(=O)OCC(Cl)(Cl)Cl)C1CC1c1ccccc1 (some centres not stated)	-4%	-21%	-1%	-20%	-14%	-23%
N#Cc1cccc(CSc2nccc(C(F)(F)F)n2)c1	·	-1%	·	·	·	·
COc1ccc(NC(=S)Nc2ccc(F)cc2)cc1	?	-4%	?	?	-1%	26µM*
COc1cccc(C(=O)Nc2ccc(-c3nc4ccccc4o3)c(O)c2)c1	7.1µM*	4%	5µM*	18µM*	?	16µM*
O=S(=O)(c1ccc(Cl)cc1)N1CCN(c2nc(-c3cccs3)nc3ccccc23)CC1	-12%	-3%	13%	-3%	-6%	?
COc1cc(C(=O)C(=O)N2CCN(c3ccccc3)CC2)cc(OC)c1OC	·	?	·	3.7µM*	·	3.7µM*
